# HP1b binding inh = inhibitors of HP1-beta chromodomain binding to methylated histone tails | hit rate 0.56% among 390,000 | AlphaScreen HP1-beta / biotin-H3K9me3 peptide binding | Potency, µM (highest dose often 114 µM), without a hit: at the highest dose activity change, negative = inhibition, usual class: inhibitors | P83916 | AID 540317; also: nearly all actives have a fitted effect of over 70% in size
#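 HP1-beta protein (50 nM final) preincubated 30 min at room temperature with biotinylated H3(1-18)K9me3 peptide (50 nM) in PBS pH 7.4, 0.01% Tween-20, then compound added for 30 min. AlphaScreen streptavidin donor/nickel chelate acceptor beads (10 ug/mL final), 30 min dark, luminescence read.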
# L3MBTL1 block = L3MBTL1 (human) inhibition | Potency, µM (series often up to 57.1 µM), for inactives: at the highest dose activity, negative = inhibition, most hits filed as inhibitors | AlphaScreen L3MBTL1–H3K9me1 peptide binding | hit rate 0.66% among 230,000 | Q9Y468; also: % is scaled to controls: 0 for no effect and ±100 for the full control effect; nearly all actives have a fitted effect of over 60% in size
#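 AlphaScreen proximity signal between nickel-chelate acceptor and streptavidin donor beads (final 10 ug/mL) reports binding of 50 nM L3MBTL1 to 75 nM biotin-H3 K9me1 peptide; complex incubated with compounds 30 min at room temperature; cefsulodin titration as control.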
# Sfp PPTase inh = Sfp phosphopantetheinyl transferase inhibition; Biochemical Sfp PPTase activity, qHTS; Potency, µM, inactives show largest response in the series, negative = inhibition, hits mostly inhibitors; hit rate 3.5% among 310,000;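 also: the enzyme is Sfp with the accession as filed and its product quenches rhodamine fluorescence; 0% = enzyme reaction without inhibitor and -100% = no enzyme wells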
#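 Sfp 15 nM + cpd, 15 min RT; start w/ rhodamine-CoA 5 uM, BHQ-2-YbbR 12.5 uM (final); 50 mM Hepes pH 7.6, 10 mM MgCl2, 0.01% NP-40, 0.01% BSA; read 525/598 nm at 0 and 30 min.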
# BAZ2B block = blocks human BAZ2B. Potency, µM (doses to about 114 µM), without a hit: top-dose activity change, negative = inhibition, usual class: inhibitors. AlphaScreen BAZ2B-H3K14Ac peptide displacement. hit rate 4.4% among 360,000. Q9UIF8; also: % is scaled to controls: 0 for no effect and ±100 for the full control effect; nearly all actives have a fitted effect of over 60% in size
#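 Compounds, titrated to a top concentration of 110 uM, were incubated 30 min at room temperature with preformed BAZ2B/acetyl-K14 H3 peptide complex (50 nM each). Proximity signal was measured by AlphaScreen after 20 min with beads.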
# G9a block = blocks human histone lysine methyltransferase G9a; Q96KQ7; G9a H3K9 monomethylation, AlphaScreen, 2 h; Potency, µM (series often up to 102 µM), without a hit: at the top dose activity, negative = inhibition, hits mostly inhibitors; hit rate 8.8% among 350,000; AID 504332; also: % is scaled to controls: 0 for no effect and ±100 for the full control effect; nearly all actives have a fitted effect of over 75% in size
#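 Readings reflect AlphaScreen signal from monomethyl-H3K9 antibody detection. HMT at 20 nM; substrate b-H3K9 500 nM; cofactor SAM 20 uM; 2 h RT reaction; compounds tested as titrations in qHTS with 15 min preincubation.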
# JMJD2A Tudor = JMJD2A Tudor domain (human) inhibition; Potency, µM (highest dose often 114 µM), for inactives: at the highest dose activity change, negative = inhibition, actives largely listed as inhibitors; O75164; AlphaScreen JMJD2A-Tudor / H3K4me3 peptide binding; AID 504339; hit rate 4.4% among 390,000; also: % is scaled to controls: 0 for no effect and ±100 for the full control effect; nearly all actives have a fitted effect of over 50% in size
# * marks the source's active call; other numbers are inactive results; ? = inconclusive; · = not tested or not shown; [ ] = remark or other dose. This is a sample that favours compounds with a hit; in the whole collection about 12% have one here. Calls follow the shape of the dose curve; as a rule, active = well fitted curve in the direction sought with a large enough effect; inconclusive = small, poorly fitted or top-dose-only effect, or another doubt; inactive = no such curve, though single readings can be large; an effect the other way counts as inactive or inconclusive. Potency is read from the fitted curve at half-maximal effect.
SMILES,HP1b binding inh,L3MBTL1 block,Sfp PPTase inh,BAZ2B block,G9a block,JMJD2A Tudor
O=C(NCc1n[nH]c(=S)n1-c1ccc(Br)cc1)c1ccc(S(=O)(=O)N2CCCCC2)cc1,-15%,·,-12%,-19%,7.9µM*,-33%
Fc1ccc(Cc2cn3cc(-c4ccc(F)cc4)nc3s2)cc1,21%,·,·,-3%,11%[59 µM],-7%
CC1CCN(CCCCOc2ccccc2Br)CC1,-17%,-6%,50µM*,?,10µM*,16µM*
COc1ccccc1C1C(C(N)=O)=C(C)Nc2nc(SCc3ccccc3F)nn21 (stereo unspecified),10%,·,·,-18%,-21%[59 µM],-22%
CCC(C(=O)C(C)C(O)C(C)CCc1ccc(C)c(O)c1C(=O)O)C1OC(CC)(C2CC[C@@](O)(CC)C(C)O2)CC1C (stereo partly specified),·,·,12%,·,-3%[2.33 µM],·
COCCN1C(=O)Cc2c1nc(N)c1c(N)nc(N3CCN(c4ccc(F)cc4)CC3)c(C#N)c21,5%,-23%,21%,-34%,35µM*,-32%
O=S(=O)(c1ccc(Cl)cc1)N1CCN(CCc2ccncc2)CC1,22%,·,2%,4%,11%[59 µM],2%
CC(=O)NCCNc1nc2c(-c3cccc(C)c3)nnn2c2ccc(Cl)cc12,72%,·,·,-3%,5%[59 µM],-7%
COc1cccc(-n2cc(C(=O)NCCc3cccc(C)c3)c3ccccc3c2=O)c1,29%,·,·,-29%,-5%[59 µM],-13%
Cc1cccc(C(=O)n2nc(-c3cccnc3)nc2NCc2ccccc2)c1,72%,·,·,11%,-15%[59 µM],14%
CCC1CCCCN1CCCNC(=O)Cn1ncn2nc(-c3ccc(OC)cc3)cc2c1=O (stereo unspecified),45%,·,6%,-10%,-45%,-11%
Cn1cc(S(=O)(=O)N2CCCCCC2)cc1C(=O)N1CCN(c2ccc(Cl)cc2)CC1,-2%[57 µM],·,·,?,-10%[59 µM],?
CCc1ccc(-n2c(=O)c3c4c(sc3n(Cc3cc(=O)n5c(C)cccc5n3)c2=O)CCC4)cc1,20%,·,·,6%,8%[59 µM],4%
CC(C)(C)OC(=O)Nc1ncnc2c1C(c1ccccc1)c1c(ccc3ccccc13)O2 (stereo unspecified),·,·,·,·,·,1%
Clc1ccc(Cc2nn3c(Cn4nnc5ccccc54)nnc3s2)cc1,-19%,-3%,28µM*,0%,?,-13%
CCOC(=O)c1[nH]c2ccc(OC)cc2c1NC(=O)C(C)N1CCSCC1 (stereo unspecified),·,1%,4%,·,?,·
CNC(=S)N(CCc1c(C)[nH]c2ccc(OC)cc12)Cc1cc(OC)c(OC)c(OC)c1,3%,-8%,-9%,45µM*,50µM*,?
COc1cc(OC)cc(C(=O)Nc2ccc(-c3nc4cc(C(C)C)ccc4o3)cc2)c1,32%,·,·,-1%,0%[59 µM],5%
Cc1c(C(=O)Nc2ccccc2)cn2c(nc3ccccc32)c1C#N,9%,5%,1%,6%,-5%[59 µM],-7%
CCc1ccc(CCC(=O)Nc2sc(C)c(C)c2C(=O)OC)o1,25%,·,56µM*,13%,-36%[59 µM],24%
CN(CC1CCOCC1)C(=O)CC1C(=O)NCCN1Cc1cccc(C(F)(F)F)c1 (stereo unspecified),49%,·,11%,3%,3%[12.7 µM],-6%
COc1ccc(N(CC(=O)NCc2ccc3c(c2)OCO3)S(=O)(=O)c2c(C)nn(C)c2C)cc1,24%,·,1%,7%,79µM*,-4%
CCn1c(CCCOc2ccc(Cl)cc2Cl)nnc1SCC(=O)Nc1cc(F)ccc1C,21%,-6%,15%,2%,12%[59 µM],-23%
c1ccc(-c2c3ccccc3nc3[nH]c4ccccc4c23)cc1,56%,19%,-7%,4%,89µM*,-8%
COc1cc(OC)cc(C(=O)Nc2ccc(Nc3ccccc3)cc2)c1,-26%,-23%,6%,25µM*,35µM*,?
CCCn1c(CCc2ccccc2)n[nH]c1=S,16%,-2%,4%,8%,40µM*,4.5µM*
CCOC(=O)c1c(NC(=O)CSc2nc3ccccc3s2)sc(C(C)=O)c1C,12%,1%,11%,2%,44%,-1%

# Compound activity (PubChem BioAssay)
